These results are taken from PubChem BioAssay.

Assay [1] in a line: yeast TOR pathway RPL19A-GFP modulators, primary screen, cell-based, S. cerevisiae, multiplex flow cytometry (AID 1862; in the data active means percent of DMSO control GFP below about 86%;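 further: lower values mimic rapamycin by blocking the RPL19A rise seen in DMSO cells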). The following applies: S. cerevisiae RPL19A-GFP strain, flow cytometry fluorescence, 3 h; at 10 µM; stronger effect = lower value.
Assay [2] can be described thus: modulators of MEP2-GFP levels in yeast, primary screen, S. cerevisiae, multiplex flow cytometry (AID 1867;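 active means GFP response, as percent of the DMSO control, above the screen-wide mean plus 3 SD, about 139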;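 further: median GFP channel fluorescence of barcode-gated MEP2-GFP cells measured by flow cytometry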). The following applies: S. cerevisiae MEP2-GFP strain, 3 h, at 10 µM, stronger effect = higher value, 100% means same as DMSO wells.
Assay [3] in a line: modulators of CIT2-GFP expression in yeast, primary screen, S. cerevisiae, GFP fusion, multiplex flow cytometry (AID 1870;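 active means percent response above a set limit, the screen-wide mean plus 3 SD, cut at about 130% in these data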;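 further: barcoded CIT2-GFP strain pooled with four other GFP strains with rapamycin as positive control; median GFP fluorescence per well over plate mean of DMSO wells so 100% = DMSO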). The note with it: 3 h, at 10 µM, stronger effect = higher value.
A short description of assay [4]: modulators of LAP4-GFP expression in yeast, primary screen, S. cerevisiae, multiplex flow cytometry (AID 1873;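 active means GFP signal, as percent of the solvent control, above the screen mean plus 3 SD, about 149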). The note with it: 3 h, at 10 µM, stronger effect = higher value.
The nature of assay [5]: modulators of AGP1-GFP expression in yeast TOR pathway, primary screen, cell-based, multiplex flow cytometry, S. cerevisiae (AID 1887;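 active means GFP signal above the screen-wide mean plus 3 SD, that is over about 124.5% of the solvent control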;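 further: AGP1-GFP fusion strain of S. cerevisiae within a five-strain barcoded multiplex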). The following applies: 3 h, at 10 µM, stronger effect = higher value.
Assay [6] is described as follows: inhibitors of CD8+ T cell-vesicle binding, pilot screen, LFA-1/ICAM-1 modulator project, MLPCN validation set, flow cytometry (AID 2523).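 On vesicle binding response: mean PE anti-B7-1 fluorescence of CD8+ cells relative to row control; 100% = QL9-loaded vesicles with DMSO vehicle in the same plate row.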 The following applies: 2C mouse CD8+ T cells, at 7 µM, stronger effect = lower value; double positive events: measured here: CD8+/vesicle+ event percentage.
In assay [7] the target is Integrin beta-1 (Homo sapiens) + Integrin alpha-4 (Homo sapiens) (UniProt P13612+P05556). The assay can be described thus: inhibition of HUTS-21 binding to VLA-4, pilot screen, VLA-4 allosteric modulator project, U937 cells, HUTS-21 mAb, flow cytometry, validation set (AID 2674;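 active means inhibition above 50%, about 3 SD of the validation set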;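 further: antibody binding induced by the VLA-4 ligand LDV present at three times its Kd; 0% = LDV ligand with antibody and no compound and 100% = antibody without LDV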). The note with it: HUTS-21 LIBS mAb binding, at 6.7 µM, stronger effect = higher value, binding induced by LDV ligand.

Assay [8] can be described thus: superoxide lowering in aged yeast cells, pilot screen, validation compound set (AID 2706;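 active means superoxide response below 65% of plate, a cut near 3 SD across the whole screen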;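 further: yeast exposed to compound for one week at 30 degrees C before staining; 100% = mean of all compound wells on the same plate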). The note with it: S. cerevisiae aging, superoxide DHE fluorescence; at 10 µM; stronger effect = lower value.
In assay [9] the target is Beta-adrenergic receptor kinase 1 (Homo sapiens) (UniProt P25098). The assay can be described thus: GRK2 binders displacing RNA aptamer, biochemical, validation, human GRK2, bead flow cytometry (AID 488806;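 active means aptamer binding inhibition above 30%, about 3 SD of noise from non-fluorescent compounds; inactive means inhibition at or below 30%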). The note with it: bead-bound GRK2, FAM-aptamer displacement, at 10 µM, stronger effect = higher value.
The target of assay [10] is Beta-2 adrenergic receptor (Homo sapiens) (UniProt P07550). As to the kind of experiment: beta2AR agonists driving receptor internalization, pilot screen, cell-based, FAP fluorogen, flow cytometry, validation set (AID 504459;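 active means percent response above 42, roughly 3 SD of non-fluorescent test compounds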;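 further: agonist-driven loss of surface beta2AR via internalization measured by FAP dye flow cytometry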). The note with it: Am2.2-beta2AR cells, FAP surface receptor flow cytometry; at 10 µM; stronger effect = higher value.
The target in assay [11] is AP-2 complex subunit beta (Homo sapiens) (UniProt P63010). As to the kind of experiment: inhibitors of arrestin peptide binding to AP2, pilot screen, biochemical, validation set, GST-AP2 beads, flow cytometry (AID 504541;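 active means inhibition above 54%, about 3 SD of non-fluorescent compounds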;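 further: AP2 carries R879A mutation and is captured from E. coli lysate; bead-bound FITC arrestin peptide fluorescence measuring arrestin peptide binding to AP2; 0% = DMSO wells and 100% = excess unlabeled arrestin peptide control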). The following applies: FITC arrestin peptide, at 10 µM, stronger effect = higher value, AP2 beta2 appendage fragment, R879A mutant.
A short description of assay [12]: yeast V-ATPase proton transport modulators, S. cerevisiae, pHLuorin, HTS validation (AID 504600; in the data active means response above about 15%;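 further: plate controls were DMSO for no effect and reference compound for full effect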). The following applies: S. cerevisiae pHLuorin cytosolic pH, at 10 µM, stronger effect = higher value.
The subject of assay [13] is anti-desmoglein-3 scFv antibody binding to human DSG3. As to the kind of experiment: inhibitors of anti-DSG3 scFv binding to DSG3, pilot screen, biochemical, validation compound set, bead-based, flow cytometry (AID 588368;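 active means binding below the plate cutoff, the plate median minus 3 SD, with a reading above zero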;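 further: signal is the median channel fluorescence of bead-bound GFP antibody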). The note with it: Protein G beads, DSG3-Fc, scFv-GFP binding, at 10 µM, stronger effect = lower value.
A short description of assay [14]: inhibitors of fungal efflux pumps CDR1, CDR2, MDR1, pilot screen, validation compound set, multiplex, phenotypic (AID 588506;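 active means efflux inhibition above 0.42, the validation set average plus 4 SD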;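 further: Nile Red retained in cells so higher fluorescence means more efflux inhibition; 0 = negative control wells and 1 = enniatin B 25 µM full block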). The following applies: S. cerevisiae pump-expressing triplex, Nile Red efflux flow cytometry; at 10 µM; stronger effect = higher value; the pumps come from Candida albicans.
Assay [15] deals with ATP-binding cassette sub-family B member 6 (Homo sapiens) (UniProt Q9NP58). The assay can be described thus: ABCB6 transporter inhibitors, pilot screen, K562-ABCB6 cells, flow cytometry, validation set (AID 588550;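 active means inhibition above the screen-wide mean plus 3 SD, about 51%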;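 further: 0% = DMSO wells and 100% = benzethonium chloride 70 µM positive control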). The note with it: K562-ABCB6 porphyrin accumulation, 1 h, at 10 µM, stronger effect = higher value.
The nature of assay [16]: promoters of myeloid differentiation in arrested cells, primary screen, cell-based, GFP/MAC1 double positive, flow cytometry, validation set (AID 588685;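 active means differentiation response of at least 50%, scaled between solvent and reference control, from cells with both markers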;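 further: compound exposure lasts four days before antibody staining and flow analysis; 0% = DMSO wells and 100% = 5 µM fulvestrant positive control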). The note with it: ER-HoxA9 marrow cells, stronger effect = higher value, normalized: vehicle 0, fulvestrant 100.

Each structure is given as a SMILES string. Inconclusive results are not listed. Calls of active or inactive are those of the source.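 How the source made its calls, unless noted: active means response below a set limit, under 55% cells CD8-positive and vesicle-bound, and CD8 cells' 90th-percentile brightness under 279; inactive means the rest.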

Chain of Beta-2 adrenergic receptor (Homo sapiens) (P07550 whole entry, looked up): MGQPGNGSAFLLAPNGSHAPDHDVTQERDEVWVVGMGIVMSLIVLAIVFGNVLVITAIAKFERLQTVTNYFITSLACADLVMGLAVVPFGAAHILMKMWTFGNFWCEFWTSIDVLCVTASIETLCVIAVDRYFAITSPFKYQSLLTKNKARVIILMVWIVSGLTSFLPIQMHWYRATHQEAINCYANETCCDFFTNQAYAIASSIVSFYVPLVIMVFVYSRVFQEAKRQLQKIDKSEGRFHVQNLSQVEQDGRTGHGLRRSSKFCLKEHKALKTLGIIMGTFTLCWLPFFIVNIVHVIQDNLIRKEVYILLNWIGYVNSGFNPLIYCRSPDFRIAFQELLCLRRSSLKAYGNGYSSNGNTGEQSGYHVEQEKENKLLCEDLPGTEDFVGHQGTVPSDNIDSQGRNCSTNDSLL
Chain of ATP-binding cassette sub-family B member 6 (Homo sapiens) (Q9NP58 whole entry, looked up): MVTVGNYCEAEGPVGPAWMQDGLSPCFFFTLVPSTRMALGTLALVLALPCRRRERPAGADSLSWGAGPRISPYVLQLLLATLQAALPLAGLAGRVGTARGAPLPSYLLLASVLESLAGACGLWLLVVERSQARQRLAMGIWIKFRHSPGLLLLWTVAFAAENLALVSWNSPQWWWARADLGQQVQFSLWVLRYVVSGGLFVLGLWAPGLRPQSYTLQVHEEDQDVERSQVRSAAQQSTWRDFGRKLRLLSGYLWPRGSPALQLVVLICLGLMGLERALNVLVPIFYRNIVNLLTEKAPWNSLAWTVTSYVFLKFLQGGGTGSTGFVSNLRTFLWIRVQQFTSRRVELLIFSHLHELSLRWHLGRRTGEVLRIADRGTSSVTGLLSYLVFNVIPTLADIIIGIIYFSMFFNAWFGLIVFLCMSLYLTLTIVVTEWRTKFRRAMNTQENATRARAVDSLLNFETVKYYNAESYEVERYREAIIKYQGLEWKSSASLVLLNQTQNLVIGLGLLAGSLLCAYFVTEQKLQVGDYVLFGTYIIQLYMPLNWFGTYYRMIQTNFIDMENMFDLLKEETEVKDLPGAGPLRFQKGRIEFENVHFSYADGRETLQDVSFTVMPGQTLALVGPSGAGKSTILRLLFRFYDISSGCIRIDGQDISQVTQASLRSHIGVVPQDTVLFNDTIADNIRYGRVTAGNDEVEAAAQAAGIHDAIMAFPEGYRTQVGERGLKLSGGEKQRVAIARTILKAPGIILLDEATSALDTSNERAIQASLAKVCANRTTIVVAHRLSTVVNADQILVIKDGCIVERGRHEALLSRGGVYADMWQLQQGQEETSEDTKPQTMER
Chain of Integrin beta-1 (Homo sapiens) + Integrin alpha-4 (Homo sapiens) (P05556 whole entry, looked up): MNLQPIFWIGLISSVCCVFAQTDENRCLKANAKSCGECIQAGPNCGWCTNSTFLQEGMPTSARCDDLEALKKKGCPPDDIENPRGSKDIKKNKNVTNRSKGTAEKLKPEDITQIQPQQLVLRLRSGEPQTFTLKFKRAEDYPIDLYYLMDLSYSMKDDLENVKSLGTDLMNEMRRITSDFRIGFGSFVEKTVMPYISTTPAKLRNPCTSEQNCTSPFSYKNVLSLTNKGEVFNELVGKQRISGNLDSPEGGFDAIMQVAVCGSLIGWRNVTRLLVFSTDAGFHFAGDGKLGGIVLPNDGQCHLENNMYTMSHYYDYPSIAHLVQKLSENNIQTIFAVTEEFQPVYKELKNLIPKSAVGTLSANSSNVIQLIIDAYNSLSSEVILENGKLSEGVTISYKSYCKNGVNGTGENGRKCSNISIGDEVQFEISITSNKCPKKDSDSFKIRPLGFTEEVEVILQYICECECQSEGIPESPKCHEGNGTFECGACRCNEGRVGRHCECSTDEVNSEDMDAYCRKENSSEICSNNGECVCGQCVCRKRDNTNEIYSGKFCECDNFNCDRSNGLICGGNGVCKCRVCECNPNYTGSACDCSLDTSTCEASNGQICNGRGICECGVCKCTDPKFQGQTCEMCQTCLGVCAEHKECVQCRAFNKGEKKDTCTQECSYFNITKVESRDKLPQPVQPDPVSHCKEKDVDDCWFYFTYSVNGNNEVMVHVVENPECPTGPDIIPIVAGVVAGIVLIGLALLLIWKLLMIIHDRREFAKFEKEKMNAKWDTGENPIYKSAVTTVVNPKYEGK
Chain of Integrin beta-1 (Homo sapiens) + Integrin alpha-4 (Homo sapiens) (P13612 whole entry, looked up): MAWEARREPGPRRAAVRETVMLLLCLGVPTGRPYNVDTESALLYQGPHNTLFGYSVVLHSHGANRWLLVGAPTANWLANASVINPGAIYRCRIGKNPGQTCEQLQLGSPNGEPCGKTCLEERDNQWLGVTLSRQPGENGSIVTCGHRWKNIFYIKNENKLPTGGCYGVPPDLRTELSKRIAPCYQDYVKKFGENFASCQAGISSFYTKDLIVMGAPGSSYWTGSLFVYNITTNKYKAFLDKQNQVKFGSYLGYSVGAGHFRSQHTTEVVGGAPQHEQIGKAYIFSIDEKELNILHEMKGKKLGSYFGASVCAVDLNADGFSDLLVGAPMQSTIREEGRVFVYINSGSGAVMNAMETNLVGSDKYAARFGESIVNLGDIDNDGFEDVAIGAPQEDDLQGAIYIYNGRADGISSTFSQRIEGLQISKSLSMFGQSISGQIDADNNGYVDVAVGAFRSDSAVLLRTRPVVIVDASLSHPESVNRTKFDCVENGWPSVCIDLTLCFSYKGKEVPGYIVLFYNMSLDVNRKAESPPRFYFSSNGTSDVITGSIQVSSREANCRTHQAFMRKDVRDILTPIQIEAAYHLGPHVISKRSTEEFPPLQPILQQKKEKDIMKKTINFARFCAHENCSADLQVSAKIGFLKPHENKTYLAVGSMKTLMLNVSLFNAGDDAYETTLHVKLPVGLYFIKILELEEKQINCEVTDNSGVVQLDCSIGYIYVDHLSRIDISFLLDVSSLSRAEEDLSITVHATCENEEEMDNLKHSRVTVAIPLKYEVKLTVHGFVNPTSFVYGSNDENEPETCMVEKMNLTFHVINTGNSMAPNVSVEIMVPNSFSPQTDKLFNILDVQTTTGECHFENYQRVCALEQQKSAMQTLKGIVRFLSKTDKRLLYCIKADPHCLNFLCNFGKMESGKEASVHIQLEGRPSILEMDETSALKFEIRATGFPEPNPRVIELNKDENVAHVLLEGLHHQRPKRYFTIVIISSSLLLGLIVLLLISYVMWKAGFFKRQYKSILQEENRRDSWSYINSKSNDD
Chain of Beta-adrenergic receptor kinase 1 (Homo sapiens) (P25098 whole entry, looked up): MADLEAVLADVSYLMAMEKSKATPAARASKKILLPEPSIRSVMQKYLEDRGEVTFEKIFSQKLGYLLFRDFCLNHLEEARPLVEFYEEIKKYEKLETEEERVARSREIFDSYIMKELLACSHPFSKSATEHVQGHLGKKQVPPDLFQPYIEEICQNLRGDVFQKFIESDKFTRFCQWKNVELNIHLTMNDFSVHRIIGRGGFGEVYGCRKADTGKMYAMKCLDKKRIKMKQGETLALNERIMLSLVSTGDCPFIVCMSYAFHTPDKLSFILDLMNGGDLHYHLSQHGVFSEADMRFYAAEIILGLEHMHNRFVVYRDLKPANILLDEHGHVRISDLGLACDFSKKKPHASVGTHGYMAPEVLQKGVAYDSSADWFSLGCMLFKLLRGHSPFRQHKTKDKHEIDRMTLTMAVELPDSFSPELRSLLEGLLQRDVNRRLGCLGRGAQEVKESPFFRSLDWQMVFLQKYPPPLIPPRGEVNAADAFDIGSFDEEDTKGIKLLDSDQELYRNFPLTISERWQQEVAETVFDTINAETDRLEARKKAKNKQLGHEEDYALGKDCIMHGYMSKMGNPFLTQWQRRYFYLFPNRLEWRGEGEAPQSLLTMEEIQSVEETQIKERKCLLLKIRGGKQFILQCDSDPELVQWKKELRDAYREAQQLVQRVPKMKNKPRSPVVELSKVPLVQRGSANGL
Chain of AP-2 complex subunit beta (Homo sapiens) (P63010 whole entry, looked up, the tested form may be a part, one chain of several): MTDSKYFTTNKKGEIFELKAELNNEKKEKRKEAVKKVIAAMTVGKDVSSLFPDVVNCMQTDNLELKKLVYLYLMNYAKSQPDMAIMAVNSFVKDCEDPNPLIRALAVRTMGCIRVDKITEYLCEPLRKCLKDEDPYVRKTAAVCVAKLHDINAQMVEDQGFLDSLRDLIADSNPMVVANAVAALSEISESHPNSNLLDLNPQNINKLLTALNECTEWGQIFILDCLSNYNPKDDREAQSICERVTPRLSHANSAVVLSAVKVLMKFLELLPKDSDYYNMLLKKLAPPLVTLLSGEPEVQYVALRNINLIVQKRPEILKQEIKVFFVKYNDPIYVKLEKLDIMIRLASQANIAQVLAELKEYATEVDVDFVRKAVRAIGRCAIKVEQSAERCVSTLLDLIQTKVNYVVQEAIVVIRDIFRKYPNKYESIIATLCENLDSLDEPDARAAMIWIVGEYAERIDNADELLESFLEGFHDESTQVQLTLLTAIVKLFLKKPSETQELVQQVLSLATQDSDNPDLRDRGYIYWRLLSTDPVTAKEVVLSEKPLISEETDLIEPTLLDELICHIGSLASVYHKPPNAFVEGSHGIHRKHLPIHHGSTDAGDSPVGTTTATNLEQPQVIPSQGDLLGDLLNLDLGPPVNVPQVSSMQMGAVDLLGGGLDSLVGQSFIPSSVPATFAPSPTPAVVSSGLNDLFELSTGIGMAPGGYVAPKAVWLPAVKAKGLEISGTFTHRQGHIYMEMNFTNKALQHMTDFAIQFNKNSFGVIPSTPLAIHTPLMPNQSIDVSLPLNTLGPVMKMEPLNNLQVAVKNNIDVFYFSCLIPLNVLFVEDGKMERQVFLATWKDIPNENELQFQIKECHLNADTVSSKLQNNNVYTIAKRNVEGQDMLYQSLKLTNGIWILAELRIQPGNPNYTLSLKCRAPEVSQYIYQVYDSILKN

Turning to `NS(=O)(=O)c1cc(C2(O)NC(=O)c3ccccc32)ccc1Cl` (stereo not given), the percent of DMSO control GFP in assay [1] is 101% (inactive). In addition, the figures for the GFP response vs DMSO in assay [2] and in assay [4] were 117% (inactive) and 78.7% (inactive), respectively. Moreover, the percent response of DMSO control in assay [3] is 115% (inactive). Moreover, the GFP response, % of DMSO in assay [5] was 89.6% (inactive). In assay [6], this molecule gave a double positive events of 58.2%. For the same molecule, the vesicle binding response in assay [6] is 252% (inactive). Moreover, the inhibition in assay [7] was -16.8% (inactive); in assay [11], -17.4% (inactive); in [15], 9% (inactive). Besides, in [8], the superoxide response (% of plate) is 110% (inactive). The aptamer binding inhibition in assay [9] was -6% (inactive). Besides, the results for the response in [10] and in assay [12] were -3.96% (inactive) and 1.36% (inactive), respectively. Further, the binding (% of control) in assay [13] is 105% (inactive). The efflux inhibition (fraction of control) in [14] is -0.13 (inactive). For the same molecule, in assay [16], the differentiation response is 4.09% (inactive).

Turning to `COc1cc(C(=O)Nc2ccc(N(C)C)cc2)c([N+](=O)[O-])cc1OC`, the percent of DMSO control GFP in assay [1] was 100% (inactive). Besides, the GFP response vs DMSO in [2] and in assay [4] was 104% (inactive) each time. In addition, the percent response of DMSO control in [3] was 101% (inactive). In addition, in assay [5], the GFP response, % of DMSO was 98.6% (inactive). In assay [6], this molecule gave a double positive events of 63.5%. For the same molecule, the vesicle binding response in assay [6] is 224% (inactive). The inhibition in assay [7] is -3.57% (inactive); in assay [11], 2.96% (inactive); in assay [15], 7% (inactive). Besides, the superoxide response (% of plate) in assay [8] is 101% (inactive). In assay [9], the aptamer binding inhibition was 4% (inactive). Besides, the response in assay [10] was -1.8% (inactive); in [12], 0.28% (inactive). Also, the binding (% of control) in assay [13] is 93.2% (inactive). The efflux inhibition (fraction of control) in [14] is -0.2 (inactive). Besides, the differentiation response in [16] is 4.15% (inactive).

With `O=C1[C@@H]2[C@H](Cc3ccc(O)cc3)N[C@]3(C(=O)Nc4ccccc43)[C@@H]2C(=O)N1c1ccc(F)cc1`, in assay [1], the percent of DMSO control GFP is 106% (inactive). The GFP response vs DMSO in assay [2] was 103% (inactive); in [4], 90.1% (inactive). The percent response of DMSO control in assay [3] is 100% (inactive). Moreover, in [5], the GFP response, % of DMSO was 91.9% (inactive). The double positive events in assay [6] came out at 61.1%. Also, the vesicle binding response in assay [6] was 1070% (inactive). The inhibition in [7] was 14.1% (inactive); in assay [11], 3.35% (inactive); in assay [15], 0% (inactive). The superoxide response (% of plate) in assay [8] was 90% (inactive). For the same molecule, the aptamer binding inhibition in [9] is 2% (inactive). Besides, the response is -3.4% (inactive) in assay [10] and -0.08% (inactive) in assay [12]. The binding (% of control) in [13] is 92.2% (inactive). Besides, the efflux inhibition (fraction of control) in assay [14] was 0.3 (inactive). Moreover, in [16], the differentiation response was 6.11% (inactive).

As for `Cc1cccc(CN2CCN(C(c3ccccc3)c3ccc(Cl)cc3)CC2)c1` (stereo not given), the percent of DMSO control GFP in [1] is 97.7% (inactive). For the same molecule, the GFP response vs DMSO in [2] was 104% (inactive); in [4] it was 99.4% (inactive). Besides, the percent response of DMSO control in [3] is 98.2% (inactive). For the same molecule, the GFP response, % of DMSO in assay [5] is 96.9% (inactive). This molecule also displayed a double positive events in [6] of 62.4%. Further, the vesicle binding response in assay [6] was 227% (inactive). Besides, the results for the inhibition in [7], in assay [11] and in assay [15] were -6.04% (inactive), 35.5% (inactive) and -1% (inactive), respectively. Moreover, in [8], the superoxide response (% of plate) was 99.2% (inactive). Further, the aptamer binding inhibition in [9] was 2% (inactive). For the same molecule, the values for the response in assay [10] and in assay [12] were 8.57% (inactive) and 0.49% (inactive), respectively. Further, the binding (% of control) in [13] is 105% (inactive). In assay [14], the efflux inhibition (fraction of control) is 0.46 (active). For the same molecule, the differentiation response in assay [16] is 26.3% (inactive).

For the molecule `COc1ccc(OC)c(NC2=C(Cl)C(=O)N(Cc3ccccc3)C2=O)c1`, the percent of DMSO control GFP in assay [1] was 104% (inactive). Besides, the GFP response vs DMSO in assay [2] is 105% (inactive); in [4], 103% (inactive). Further, in assay [3], the percent response of DMSO control was 103% (inactive). Besides, the GFP response, % of DMSO in assay [5] is 99.8% (inactive). In addition, in assay [6], the double positive events was 59.3%. Further, the vesicle binding response in [6] is 98% (inactive). For the same molecule, the values for the inhibition in [7], in assay [11] and in assay [15] were 4.27% (inactive), 5.66% (inactive) and 0% (inactive), respectively. In addition, in assay [8], the superoxide response (% of plate) is 99.4% (inactive). Moreover, the aptamer binding inhibition in assay [9] was 0% (inactive). Also, the figures for the response in assay [10] and in assay [12] were 3% (inactive) and 2.16% (inactive), respectively. Further, the binding (% of control) in assay [13] was 107% (inactive). Further, the efflux inhibition (fraction of control) in [14] was -0.075 (inactive). Further, the differentiation response in assay [16] was -11.9% (inactive).
